Assay outcomes deposited in PubChem by several laboratories.
Sampled rows, rich in hits. Any-hit rate of the full collection: about 4.8%.
Beta apoptosis – inhibitors of cytokine-induced beta cell apoptosis, primary screen, luminescence. INS-1E cytokine-induced death, ATP luminescence, 48 h; percent of positive-control rescue, neutral wells zero. protection from apoptosis, % (no concentration beside the values). 0.8% of 300,000 active;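 active = Every replicate reaches about 75%, or at least half do and their mean reaches it too, limit read from the data; inconclusive = At least half of replicates reach the limit but their mean does not; inactive = Under half of replicates reach the limit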;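 also: 0% = cytokine-treated negative control wells and 100% = positive control rescue; higher means more ATP so stronger rescue from cytokine killing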
MPTP block – mitochondrial permeability transition pore inhibitors, primary screen, biochemical, isolated mouse mitochondria, absorbance | AID 602449, 2012 | 1.4% of 360,000 active | inhibition, % at 10 µM | Ca2+ swelling absorbance, 30 min;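 active = inhibition of 50% or more, scaled per plate between neutral and stimulator controls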;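 also: 0% = DMSO wells given calcium and 100% = 1 mM EGTA wells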
Mdm2 MdmX PPI – inhibitors of human Mdm2-MdmX association, primary screen, cell-based, luminescence, split luciferase, SaOS-2, uHTS; AID 485346, 2010; SaOS-2 split-luciferase Mdm2/MdmX complementation; inhibition, % at 8 µM; 3% of 330,000 active; Protein Mdm4 (Homo sapiens) + E3 ubiquitin-protein ligase Mdm2 (Homo sapiens), …;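 active = inhibition of at least 50% at 8 µM in the primary screen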
Calb FLC – C. albicans growth inhibition with fluconazole, primary screen, CaCi-2 strain, Alamar Blue fluorescence; 0.57% of 300,000 active; AID 1979, 2009; growth inhibition, % (test concentration not listed); C. albicans CaCi-2 (fluconazole-resistant clinical isolate) + fluconazole, 48 h;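 active = growth inhibition above about 58% in most replicates, limit read from the data, passing the limit was not always enough; inconclusive = exactly half the replicates above a set limit; inactive = most replicates below a set limit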;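 also: all wells also contain fluconazole at 8 µg/ml as a sub-toxic cotreatment; 0% = median of DMSO wells and 100% = median of geldanamycin control wells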
CSC inhib – cancer stem cell viability inhibitors, primary screen, luminescence | cancer stem cell-like cells viability | 1.1% of 300,000 active | inhibition, % at 7.5 µM; in the data active = inhibition above about 75%; inconclusive = no clear call, values can overlap the other calls; tested in HMLE shEcad cells
Mdm2-MdmX conf – Mdm2-MdmX complex disruptors, retested hits, confirmation, luminescence, single concentration. shares compounds with Mdm2 MdmX PPI. Mdm2-MdmX binding, luminescent assay. inhibition, % at 8 µM. 55% of 10,000 active; in the data active = inhibition above about 40%
FLuc counter – full-length luciferase signal inhibition, confirmation, counter-screen for Mdm2/MdmX interaction inhibitor project, cell-based, single concentration, SaOS-2; 77% of 6,200 active; AID 504607, 2011; inhibition, % at 8 µM; SaOS-2 full-length luciferase counterscreen, luminescence; shares compounds with Mdm2 MdmX PPI;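 active = mean inhibition at 8 µM reaching about 37%, which flags the compound as non-specific, limit read from the data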;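 also: p53-null SaOS-2 cells with luciferase driven by a doxycycline-inducible promoter; compound on cells about two nights before reading with doxycycline added after day one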
* hit, by the source's call; u = inconclusive; x = no result shown.

SMILES	Beta apoptosis	MPTP block	Mdm2 MdmX PPI	Calb FLC	CSC inhib	Mdm2-MdmX conf	FLuc counter
Nn1c(-c2ccccc2)cc(-c2ccccc2)cc1=O	-5	-1	-3	-7	29	x	x
CCOC(=O)Cn1c(-c2ccccc2)nc2ccccc2c1=O	-5	0	0	3	-1	x	x
O=C1c2ccccc2-c2n[nH]c(=O)c3ccc(N4CCCCC4)c1c23	1	1	52*	39	-6	15	x
O=C(NCc1csc2ccc(Cl)cc12)Nc1cccc2ccccc12	-3	18	-7	-6	-10	x	x
COc1ccc(-c2oc(=O)c3cc(OC)c(OC)cc3c2C#CCCO)cc1	17	1	37	x	x	x	x
CCOC(=O)C1(C)CCN1C(=O)c1cccc(C#N)c1 (stereo not drawn)	x	0	x	x	x	x	x
Cc1cccc(NC(=O)c2ccc(C3SCC(=O)N3CCc3ccccc3)cc2)c1 (stereo not drawn)	37	5	54*	-4	0	25	x
O=C(NC(c1ccccc1)c1ccsc1)C1CCN(Cc2ccc(Oc3ccccc3)cc2)CC1 (stereo not drawn)	x	5	x	x	x	x	x
O=C1N[C@@H](Cc2c[nH]c3ccccc23)COC(=O)[C@@H](Cc2ccc(F)cc2)CC/C=C/C[C@@H]1CC(=O)N(CCO)Cc1ccccc1	x	-4	59*	x	x	32	x
COc1cc(/C=C2\SC(=Nc3ccc(O)cc3)NC2=O)cc(OC)c1OC	11	x	52*	1	60	65*	28
Cc1ccc(S(=O)(=O)N2CCOCC2)cc1NC(=O)CSc1nnc(NC2CC2)s1	-1	-1	27	x	3	x	x
Cc1ccc(-n2[nH]c(C)c(/C=N/NC(=O)c3ccc([N+](=O)[O-])cc3)c2=O)c(C)c1	x	0	53*	103*	36	9	x
OCCNc1c2ccccc2nc2ccccc12	x	0	61*	33	12	56*	37*
COc1cc(-c2noc(C)c2-c2ccc(N(C)C)nc2)cc(OC)c1OC	42	-2	86*	3	70	79*	88*
COc1cc(NC(=O)C2=C(N3CCOCC3)/C(=C\c3ccc(N(C)C)cc3)CCC2)cc(OC)c1OC	17	1	60*	-1	87*	47*	87*
COc1cccc(-c2nc3nc(C)cc(C)n3c2NC2CCCC2)c1	x	0	x	x	x	x	x
CCOC(=O)c1sc2ncn(CC(=O)Nc3cc(C)on3)c(=O)c2c1C	x	1	55*	x	x	-10	x
Cn1nnnc1Sc1ncnc2scc(-c3ccc(C(F)(F)F)cc3)c12	12	1	98*	x	94*	99*	50*
O=C(NCCS(=O)(=O)N1CCCCCC1)c1ccccc1	-10	0	-5	1	-11	x	x
Cc1ccc(O)c(C(=O)c2cnc3c(c2)CN(CCC(C)C)C(=O)N3)c1	16	2	54*	4	27	23	x
Cn1c(=O)c(C(=O)CCl)c(N)n(Cc2ccccc2)c1=O	1	-1	58*	4	20	46*	86*
COC(=O)c1ccc(C)c(NC(=S)NCc2ccc(Cl)cc2)c1	-1	26	8	-9	-10	x	x
CC1CCCN(Cc2c(O)ccc3c(=O)c(-c4nc5ccccc5s4)c(N)oc23)C1 (stereo not drawn)	27	2	70*	81*	31	43*	67*
CCOC1=C2CN(S(=O)(=O)c3ccc(C)cc3)[C@H](c3cccc(Cl)c3)C[C@@H]2N(S(=O)(=O)c2ccccc2[N+](=O)[O-])[C@H](c2ccccc2)C1	x	4	x	x	x	x	x
Cc1ccc2ccccc2c1C(O)c1ncc(-c2ccc(Cl)cc2)[nH]1 (stereo not drawn)	x	2	x	x	x	x	x
Cc1ccc(C2CC(c3ccc(Cl)cc3)n3nc(N)nc3N2)cc1 (stereo not drawn)	0	-3	-17	6	16	x	x
N#C/C(=C\C=C\c1ccccc1[N+](=O)[O-])c1nc(-c2ccc3c(c2)OCO3)cs1	-1	2	63*	-11	-1	7	x
CCC1=NN(C(=O)c2ccc(Cl)cc2)C(O)(c2ccccc2)C1 (stereo not drawn)	7	4	12	-52	63	x	x
COc1ccc2[nH]c(C(=O)N/N=C/c3ccc(O)cc3O)cc2c1	121*	1	71*	14	100*	83*	31
